Values joined by “and” are separate entries in the source; they are usually repeats but may differ in a detail not shown here. Identical values can stand only once. About 2,000 (36%) of roughly 5,500 compounds were called active. Another 18% or so got no clear call; they are omitted. Cut-off read from the data, not from the text of the source: active = normalized growth mostly below about 0.91 (no sharp cut-off); inconclusive = no clear call, values can overlap the other calls; inactive = mostly above about 0.92. The list shows a part of the results.
Assay: chemical genetic growth profiling, strain panel (AID 1159580);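 note: tested at 20 µM; growth read once vehicle control cultures reached saturation at 30 °C; 1 = growth at the plate median or of vehicle wells; lower values mean less growth of the strain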
Settings: S. cerevisiae deletion strains, growth OD

Measured: normalized growth

CC[C@@]1(O)C(=O)OCc2c1cc1n(c2=O)Cc2cc3cc(O)ccc3nc2-1
inactive: locus YAL021C, strain ccr4, active compounds read low 1.05 | locus YAL026C, strain drs2, active compounds read low 1.01 | locus YAL030W, strain snc1, active compounds read low 1.02 | locus YBL061C, strain skt5, active compounds read low 1.01 | locus YBR009C, strain hhf1, active compounds read low 0.972 | locus YBR021W, strain FUR4, active compounds read low 1.01 | locus YBR023C, strain chs3, active compounds read low 1.02 | locus YBR171W, strain sec66, active compounds read low 1.02 | locus YBR229C, strain ROT2, active compounds read low 1.01 | locus YBR231C, strain swc5, active compounds read low 0.98 | locus YBR279W, strain paf1, active compounds read low 1.03 | locus YCL011C, strain gbp2, active compounds read low 1.02 | locus YCL016C, strain dcc1, active compounds read low 1.01 | locus YCL029C, strain bik1, active compounds read low 0.992 | locus YCL069W, strain vba3, active compounds read low 1.01 | locus YCR088W, strain abp1, active compounds read low 1.01 | locus YDL005C, strain med2, active compounds read low 1.02 | locus YDL035C, strain GPR1, active compounds read low 1.01 | locus YDL040C, strain nat1, active compounds read low 1.02 | locus YDL074C, strain BRE1, active compounds read low 1 | locus YDL101C, strain DUN1, active compounds read low 1.03 | locus YDL185W, strain tfp1, active compounds read low 0.996 | locus YDL192W, strain arf1, active compounds read low 0.983 | locus YDR001C, strain nth1, active compounds read low 0.992 | locus YDR069C, strain doa4, active compounds read low 1.01 | locus YDR101C, strain arx1, active compounds read low 0.986 | locus YDR137W, strain rgp1, active compounds read low 0.997 | locus YDR159W, strain sac3, active compounds read low 0.946 | locus YDR162C, strain NBP2, active compounds read low 1.02 | locus YDR195W, strain ref2 1.01 | locus YDR297W, strain sur2, active compounds read low 0.987 | locus YDR318W, strain mcm21, active compounds read low 0.992 | locus YDR334W, strain swr1, active compounds read low 1.04 | locus YDR335W, strain msn5, active compounds read low 0.997 | locus YDR388W, active compounds read low 0.989 | locus YDR392W, strain spt3, active compounds read low 0.976 | locus YDR502C, strain sam2, active compounds read low 0.973 | locus YEL003W, strain gim4, active compounds read low 0.995 | locus YEL037C, strain rad23, active compounds read low 1.01 | locus YEL061C, strain CIN8 (second series), active compounds read low 1.01 | locus YEL061C, strain CIN8, active compounds read low 1.01 | locus YER015W, strain faa2, active compounds read low 0.993 | locus YER016W, strain bim1, active compounds read low 1.02 | locus YER110C, active compounds read low 0.991 | locus YER111C, strain swi4, active compounds read low 1.01 | locus YER155C, strain BEM2 (second series), active compounds read low 0.972 | locus YER155C, strain BEM2, active compounds read low 1.01 | locus YER167W, strain BCK2, active compounds read low 1.01 | locus YFR010W, strain ubp6, active compounds read low 0.972 | locus YGL078C, strain dbp3, active compounds read low 0.99 | locus YGL086W, strain mad1, active compounds read low 0.988 | locus YGL167C, strain pmr1, active compounds read low 1.01 | locus YGL173C, strain kem1, active compounds read low 0.97 | locus YGL227W, strain vid30, active compounds read low 1.01 | locus YGL240W, strain doc1, active compounds read low 0.947 | locus YGL248W, strain PDE1, active compounds read low 1.03 | locus YGL253W, strain hxk2, active compounds read low 1 | locus YGR078C, strain PAC10, active compounds read low 1.02 | locus YGR135W, strain pre9, active compounds read low 0.991 | locus YGR252W, strain gcn5, active compounds read low 0.972 | locus YHR013C, strain ard1, active compounds read low 1.03 | locus YHR027C, strain rpn1, active compounds read low 1 | locus YHR030C, strain SLT2, active compounds read low 1.02 and 0.974 | locus YHR079C, strain IRE1 (second series), active compounds read low 0.981 | locus YHR079C, strain IRE1, active compounds read low 0.952 | locus YHR094C, strain hxt1, active compounds read low 0.98 | locus YHR129C, strain ARP1, active compounds read low 1.01 | locus YHR142W, strain chs7, active compounds read low 1.02 | locus YHR200W, strain rpn10, active compounds read low 1.01 | locus YIL066C, strain RNR3, active compounds read low 1.01 | locus YIL073C, strain SPO22, active compounds read low 0.985 | locus YIL125W, strain kgd1, active compounds read low 0.992 | locus YIR030C, strain dcg1, active compounds read low 0.981 | locus YJL092W, strain hpr5, active compounds read low 0.992 | locus YJL095W, strain BCK1 (second series), active compounds read low 1.02 | locus YJL095W, strain BCK1, active compounds read low 1.04 and 0.957 | locus YJL115W, strain asf1, active compounds read low 0.984 | locus YJL129C, strain trk1, active compounds read low 1 | locus YJL134W, strain LCB3, active compounds read low 1.02 | locus YJL154C, strain vps35, active compounds read low 1 | locus YJL164C, strain tpk1, active compounds read low 1.01 | locus YJL166W, strain qcr8, active compounds read low 0.99 | locus YJL168C, strain set2, active compounds read low 0.989 | locus YJL187C, strain SWE1 (second series), active compounds read low 1.02 | locus YJL187C, strain SWE1, active compounds read low 1.02 | locus YJR043C, strain POL32, active compounds read low 0.993 | locus YJR066W, strain TOR1, active compounds read low 0.986 | locus YKL009W, strain mrt4, active compounds read low 1.04

— PubChem BioAssay AID1159580 (chemical genetic matrix, 2015)
